# Measured values as given in PMC7862700, “An all-to-all approach to the identification of sequence-specific readers for epigenetic DNA modifications on cytosine”.
# Columns and labels:
# Experiment in all cases: DAPPL (digital affinity profiling via proximity ligation, sequencing); 10 mM Tris-HCl pH 7.5, 50 mM NaCl, 1 mM DTT, 4% glycerol, room temperature, 30 min; GST-TFs on glutathione beads, 16-mer random dsDNA library, 0.1% formaldehyde crosslink after washing; high values mean tight binding
# FEV = target: T1, FEV (Homo sapiens, UniProt Q99581 1-238); settings: protein: recombinant; tags: N-terminal GST; dsDNA, one strand shown
# T1 sequence: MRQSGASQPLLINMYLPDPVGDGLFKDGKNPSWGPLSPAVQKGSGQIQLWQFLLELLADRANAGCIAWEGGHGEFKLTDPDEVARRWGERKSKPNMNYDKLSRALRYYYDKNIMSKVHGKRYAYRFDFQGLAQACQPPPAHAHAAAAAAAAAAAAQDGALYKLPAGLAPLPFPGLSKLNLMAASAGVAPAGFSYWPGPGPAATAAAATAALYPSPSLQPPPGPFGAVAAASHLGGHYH
# Procedure, shortened: (§1)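 Yeast served to express human transcription factors as GST fusions, which were then captured on glutathione beads and labelled with DNA barcodes. Pooled with a tag-only sample, they were incubated with 200 nmole of a 16-mer random double-stranded DNA library for 30 min at room temperature in Tris/NaCl/DTT/glycerol buffer, washed, crosslinked with 0.1% formaldehyde, ligated by proximity, amplified by PCR and sequenced. Dividing each hexamer's read frequency for a factor by its frequency for the tag-only sample gives the binding signal.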
# ETV5 = ETV5 (Homo sapiens, UniProt P41161 1-510); settings: protein: recombinant; tags: N-terminal GST; dsDNA, one strand shown
# Chain of ETV5 (P41161 whole entry): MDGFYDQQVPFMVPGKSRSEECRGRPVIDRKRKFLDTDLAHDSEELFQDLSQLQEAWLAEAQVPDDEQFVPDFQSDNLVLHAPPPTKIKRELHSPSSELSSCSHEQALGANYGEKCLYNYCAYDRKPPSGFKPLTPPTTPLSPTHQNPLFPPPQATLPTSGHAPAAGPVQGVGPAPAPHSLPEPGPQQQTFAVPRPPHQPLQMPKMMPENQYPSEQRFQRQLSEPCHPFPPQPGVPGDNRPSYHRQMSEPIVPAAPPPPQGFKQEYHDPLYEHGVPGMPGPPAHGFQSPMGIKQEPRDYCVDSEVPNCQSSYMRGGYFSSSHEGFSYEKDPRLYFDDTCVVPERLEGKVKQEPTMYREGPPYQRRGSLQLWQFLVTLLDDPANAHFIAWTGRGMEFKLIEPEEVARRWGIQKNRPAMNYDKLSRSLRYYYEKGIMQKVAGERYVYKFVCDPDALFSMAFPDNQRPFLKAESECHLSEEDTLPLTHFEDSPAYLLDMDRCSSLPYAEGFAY
# Procedure, shortened: as §1
# HSF1 = HSF1 (Homo sapiens, UniProt Q00613 1-529); settings: protein: recombinant; tags: N-terminal GST; chain copies: 3; dsDNA, one strand shown
# Chain of HSF1 (Q00613 whole entry): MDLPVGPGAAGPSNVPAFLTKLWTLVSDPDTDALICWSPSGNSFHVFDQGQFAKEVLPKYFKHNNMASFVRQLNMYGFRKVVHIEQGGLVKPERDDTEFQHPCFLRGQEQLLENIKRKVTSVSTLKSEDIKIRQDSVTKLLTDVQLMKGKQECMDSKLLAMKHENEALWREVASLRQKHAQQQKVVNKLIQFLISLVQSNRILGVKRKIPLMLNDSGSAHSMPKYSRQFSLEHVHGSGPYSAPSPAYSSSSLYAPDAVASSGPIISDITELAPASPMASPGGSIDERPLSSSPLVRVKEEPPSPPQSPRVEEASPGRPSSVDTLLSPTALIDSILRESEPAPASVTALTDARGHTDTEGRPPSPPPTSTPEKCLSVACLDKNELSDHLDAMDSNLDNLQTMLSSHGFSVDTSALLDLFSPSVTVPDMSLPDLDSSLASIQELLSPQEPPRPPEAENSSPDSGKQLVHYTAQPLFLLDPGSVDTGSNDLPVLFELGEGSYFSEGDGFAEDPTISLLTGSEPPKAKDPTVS
# Procedure, shortened: as §1
# SPIC = target: T2, SPIC (Homo sapiens, UniProt Q8N5J4 1-248); settings: protein: recombinant; tags: N-terminal GST; dsDNA, one strand shown
# T2 sequence: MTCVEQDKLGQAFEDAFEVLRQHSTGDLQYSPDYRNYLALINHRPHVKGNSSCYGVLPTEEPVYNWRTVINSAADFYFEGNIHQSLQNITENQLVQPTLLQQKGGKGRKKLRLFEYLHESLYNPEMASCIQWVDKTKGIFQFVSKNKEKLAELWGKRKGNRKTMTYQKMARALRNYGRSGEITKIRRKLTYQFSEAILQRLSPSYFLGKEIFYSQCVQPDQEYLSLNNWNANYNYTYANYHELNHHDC
# Procedure, shortened: as §1
# ELF4 = ELF4 (Homo sapiens, UniProt Q99607 1-663); settings: protein: recombinant; tags: N-terminal GST; dsDNA, one strand shown
# Chain of ELF4 (Q99607 whole entry): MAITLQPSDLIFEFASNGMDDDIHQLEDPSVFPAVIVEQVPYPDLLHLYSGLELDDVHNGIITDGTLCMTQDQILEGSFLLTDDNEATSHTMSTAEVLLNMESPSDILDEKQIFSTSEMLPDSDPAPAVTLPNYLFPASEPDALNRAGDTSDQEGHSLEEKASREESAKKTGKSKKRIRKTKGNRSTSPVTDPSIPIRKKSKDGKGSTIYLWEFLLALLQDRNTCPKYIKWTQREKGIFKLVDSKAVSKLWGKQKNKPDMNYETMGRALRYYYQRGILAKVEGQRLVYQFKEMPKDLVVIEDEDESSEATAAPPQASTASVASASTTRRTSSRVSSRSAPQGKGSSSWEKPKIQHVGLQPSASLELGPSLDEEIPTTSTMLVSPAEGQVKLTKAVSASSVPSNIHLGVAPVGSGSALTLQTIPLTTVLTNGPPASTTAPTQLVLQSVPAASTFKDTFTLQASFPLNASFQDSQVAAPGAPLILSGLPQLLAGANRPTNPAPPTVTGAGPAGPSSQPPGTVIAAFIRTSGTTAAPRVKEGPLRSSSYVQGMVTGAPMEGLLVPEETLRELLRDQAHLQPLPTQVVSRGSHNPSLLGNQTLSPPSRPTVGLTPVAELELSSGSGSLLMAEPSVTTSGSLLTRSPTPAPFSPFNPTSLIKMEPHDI
# Procedure, shortened: as §1
# ELK4 = target: T3, ELK4 (Homo sapiens, UniProt P28324-2 1-405); settings: protein: recombinant; tags: N-terminal GST; dsDNA, one strand shown
# T3 sequence: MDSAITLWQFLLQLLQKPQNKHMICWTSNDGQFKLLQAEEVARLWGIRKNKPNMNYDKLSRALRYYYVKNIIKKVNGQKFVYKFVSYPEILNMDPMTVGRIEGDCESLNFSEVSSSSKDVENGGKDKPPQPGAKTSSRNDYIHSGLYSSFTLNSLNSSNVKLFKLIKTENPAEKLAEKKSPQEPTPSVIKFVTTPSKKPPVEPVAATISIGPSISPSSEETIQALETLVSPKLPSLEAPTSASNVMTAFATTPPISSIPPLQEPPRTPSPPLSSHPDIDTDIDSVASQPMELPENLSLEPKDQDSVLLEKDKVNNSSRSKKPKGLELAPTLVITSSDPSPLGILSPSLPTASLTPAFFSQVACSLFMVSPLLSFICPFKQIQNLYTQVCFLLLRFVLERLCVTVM
# Procedure, shortened: as §1
# ETV2 = target: T4, ETV2 (Homo sapiens, UniProt O00321 1-342); settings: protein: recombinant; tags: N-terminal GST; dsDNA, one strand shown
# T4 sequence: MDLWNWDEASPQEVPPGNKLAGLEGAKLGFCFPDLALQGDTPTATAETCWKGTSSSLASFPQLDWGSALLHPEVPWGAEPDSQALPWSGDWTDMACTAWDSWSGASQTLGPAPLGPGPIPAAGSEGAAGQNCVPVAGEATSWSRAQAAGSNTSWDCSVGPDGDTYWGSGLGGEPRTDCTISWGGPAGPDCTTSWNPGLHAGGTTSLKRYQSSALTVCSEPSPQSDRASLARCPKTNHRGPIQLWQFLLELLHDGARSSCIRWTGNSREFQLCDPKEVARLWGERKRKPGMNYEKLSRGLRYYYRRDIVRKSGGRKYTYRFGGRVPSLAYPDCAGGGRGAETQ
# Procedure, shortened: as §1
# ELF3 = target: T5, ELF3 (Homo sapiens, UniProt P78545 1-371); settings: protein: recombinant; tags: N-terminal GST; dsDNA, one strand shown
# T5 sequence: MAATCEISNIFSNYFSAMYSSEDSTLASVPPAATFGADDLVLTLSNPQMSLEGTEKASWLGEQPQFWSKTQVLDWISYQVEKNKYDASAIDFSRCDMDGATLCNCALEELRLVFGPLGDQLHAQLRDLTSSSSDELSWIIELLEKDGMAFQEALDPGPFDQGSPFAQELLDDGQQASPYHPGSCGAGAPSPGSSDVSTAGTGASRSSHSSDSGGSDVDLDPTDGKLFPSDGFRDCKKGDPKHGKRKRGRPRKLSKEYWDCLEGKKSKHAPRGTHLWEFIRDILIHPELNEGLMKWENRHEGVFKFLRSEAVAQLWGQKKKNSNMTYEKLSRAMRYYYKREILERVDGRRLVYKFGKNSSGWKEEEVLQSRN
# Procedure, shortened: as §1
# ETV1 = ETV1 (Homo sapiens, UniProt P50549 1-477); settings: protein: recombinant; tags: N-terminal GST; dsDNA, one strand shown
# Chain of ETV1 (P50549 whole entry): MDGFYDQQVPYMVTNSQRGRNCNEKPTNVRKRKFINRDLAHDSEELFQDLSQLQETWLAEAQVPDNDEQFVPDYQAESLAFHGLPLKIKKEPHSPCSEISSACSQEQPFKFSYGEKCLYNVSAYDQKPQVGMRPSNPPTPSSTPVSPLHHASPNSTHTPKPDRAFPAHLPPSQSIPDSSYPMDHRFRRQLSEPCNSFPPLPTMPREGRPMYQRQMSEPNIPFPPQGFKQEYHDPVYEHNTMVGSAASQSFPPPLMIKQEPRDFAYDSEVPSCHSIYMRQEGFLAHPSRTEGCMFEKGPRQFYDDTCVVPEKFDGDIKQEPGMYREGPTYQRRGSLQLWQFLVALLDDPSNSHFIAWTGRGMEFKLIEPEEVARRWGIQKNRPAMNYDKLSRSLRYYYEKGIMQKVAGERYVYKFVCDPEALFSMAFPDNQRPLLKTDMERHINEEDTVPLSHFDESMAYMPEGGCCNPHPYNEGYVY
# Procedure, shortened: as §1
# ERF = target: T6, ERF (Homo sapiens, UniProt P50548 1-548); settings: protein: recombinant; tags: N-terminal GST; dsDNA, one strand shown
# T6 sequence: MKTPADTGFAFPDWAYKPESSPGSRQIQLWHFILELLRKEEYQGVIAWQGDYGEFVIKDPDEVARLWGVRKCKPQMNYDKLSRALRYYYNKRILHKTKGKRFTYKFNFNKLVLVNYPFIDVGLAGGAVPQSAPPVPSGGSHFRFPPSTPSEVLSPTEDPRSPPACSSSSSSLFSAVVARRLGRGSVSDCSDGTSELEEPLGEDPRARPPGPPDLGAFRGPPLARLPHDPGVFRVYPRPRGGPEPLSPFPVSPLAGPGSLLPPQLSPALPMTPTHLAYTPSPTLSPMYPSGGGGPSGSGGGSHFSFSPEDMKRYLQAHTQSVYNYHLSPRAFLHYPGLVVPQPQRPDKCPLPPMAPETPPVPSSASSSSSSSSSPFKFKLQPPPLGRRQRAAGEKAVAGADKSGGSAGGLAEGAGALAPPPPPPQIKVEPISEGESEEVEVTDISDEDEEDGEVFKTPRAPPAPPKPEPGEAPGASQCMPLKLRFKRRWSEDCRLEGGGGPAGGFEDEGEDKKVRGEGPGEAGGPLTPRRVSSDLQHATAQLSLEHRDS
# Procedure, shortened: as §1
# ETV3L = target: T7, ETV3L (Homo sapiens, UniProt Q6ZN32 1-361); settings: protein: recombinant; tags: N-terminal GST; dsDNA, one strand shown
# T7 sequence: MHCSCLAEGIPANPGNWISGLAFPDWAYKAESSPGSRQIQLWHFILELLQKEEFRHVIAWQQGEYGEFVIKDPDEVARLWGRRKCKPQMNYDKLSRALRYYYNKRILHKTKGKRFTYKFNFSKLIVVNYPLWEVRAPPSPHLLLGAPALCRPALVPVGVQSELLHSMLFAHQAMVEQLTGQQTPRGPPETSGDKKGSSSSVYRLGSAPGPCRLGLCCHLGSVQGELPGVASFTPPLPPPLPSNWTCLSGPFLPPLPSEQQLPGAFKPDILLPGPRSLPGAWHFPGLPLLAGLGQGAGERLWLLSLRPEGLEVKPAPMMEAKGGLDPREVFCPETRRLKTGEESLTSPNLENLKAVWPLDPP
# Procedure, shortened: as §1
# ETS2 = target: T8, ETS2 (Homo sapiens, UniProt P15036 1-469); settings: protein: recombinant; tags: N-terminal GST; dsDNA, one strand shown
# T8 sequence: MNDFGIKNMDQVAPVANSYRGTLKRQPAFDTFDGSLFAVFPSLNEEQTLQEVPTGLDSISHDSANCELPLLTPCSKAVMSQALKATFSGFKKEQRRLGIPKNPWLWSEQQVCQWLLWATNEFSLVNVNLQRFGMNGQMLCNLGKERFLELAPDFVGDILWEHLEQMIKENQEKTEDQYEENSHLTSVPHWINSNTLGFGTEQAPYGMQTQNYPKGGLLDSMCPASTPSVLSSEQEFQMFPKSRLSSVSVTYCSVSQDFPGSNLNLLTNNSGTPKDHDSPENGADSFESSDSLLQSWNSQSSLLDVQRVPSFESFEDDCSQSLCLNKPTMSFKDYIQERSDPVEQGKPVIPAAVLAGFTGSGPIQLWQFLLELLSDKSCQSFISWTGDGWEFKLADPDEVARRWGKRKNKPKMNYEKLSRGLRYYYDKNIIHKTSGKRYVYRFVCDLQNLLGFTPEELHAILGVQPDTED
# Procedure, shortened: as §1
# SPDEF = target: T9, SPDEF (Homo sapiens, UniProt O95238 1-335); settings: protein: recombinant; tags: N-terminal GST; dsDNA, one strand shown
# T9 sequence: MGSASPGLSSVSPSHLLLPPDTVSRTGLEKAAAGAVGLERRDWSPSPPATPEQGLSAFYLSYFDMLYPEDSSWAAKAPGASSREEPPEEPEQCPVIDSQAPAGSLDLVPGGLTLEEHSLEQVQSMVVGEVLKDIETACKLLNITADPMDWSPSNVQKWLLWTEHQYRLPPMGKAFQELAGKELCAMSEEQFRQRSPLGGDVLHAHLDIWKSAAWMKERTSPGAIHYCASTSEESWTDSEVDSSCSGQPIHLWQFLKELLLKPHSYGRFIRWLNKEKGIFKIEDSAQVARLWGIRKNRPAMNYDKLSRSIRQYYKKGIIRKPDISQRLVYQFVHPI
# Procedure, shortened: as §1
# ETV7 = target: T10, ETV7 (Homo sapiens, UniProt Q9Y603 1-341); settings: protein: recombinant; tags: N-terminal GST; dsDNA, one strand shown
# T10 sequence: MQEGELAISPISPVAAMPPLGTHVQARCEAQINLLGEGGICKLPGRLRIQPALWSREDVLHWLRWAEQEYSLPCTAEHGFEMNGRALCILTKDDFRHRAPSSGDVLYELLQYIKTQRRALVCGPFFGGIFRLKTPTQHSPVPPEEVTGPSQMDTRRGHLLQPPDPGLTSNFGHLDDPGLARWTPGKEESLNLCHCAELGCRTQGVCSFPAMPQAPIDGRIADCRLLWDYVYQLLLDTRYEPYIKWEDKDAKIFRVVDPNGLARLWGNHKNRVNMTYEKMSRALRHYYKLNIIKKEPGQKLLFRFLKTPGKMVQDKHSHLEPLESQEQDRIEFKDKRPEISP
# Procedure, shortened: as §1
# ELF5 = target: T11, ELF5 (Homo sapiens, UniProt Q9UKW6-2 1-255); settings: protein: recombinant; tags: N-terminal GST; dsDNA, one strand shown
# T11 sequence: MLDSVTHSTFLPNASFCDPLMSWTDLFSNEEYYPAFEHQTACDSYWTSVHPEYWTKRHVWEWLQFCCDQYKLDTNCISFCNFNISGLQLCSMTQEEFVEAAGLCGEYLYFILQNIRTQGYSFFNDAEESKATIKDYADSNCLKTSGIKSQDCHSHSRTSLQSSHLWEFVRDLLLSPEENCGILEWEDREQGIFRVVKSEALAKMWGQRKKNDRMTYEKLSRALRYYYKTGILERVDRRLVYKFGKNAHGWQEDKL
# Procedure, shortened: as §1
# ETV3 = target: T12, ETV3 (Homo sapiens, UniProt P41162-2 1-143); settings: protein: recombinant; tags: N-terminal GST; dsDNA, one strand shown
# T12 sequence: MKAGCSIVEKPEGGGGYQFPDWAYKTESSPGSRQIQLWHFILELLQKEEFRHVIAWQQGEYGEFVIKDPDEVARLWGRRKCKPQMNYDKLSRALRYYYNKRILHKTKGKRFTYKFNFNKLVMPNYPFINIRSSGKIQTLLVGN
# Procedure, shortened: as §1
# ETV6 = ETV6 (Homo sapiens, UniProt P41212 1-452); settings: protein: recombinant; tags: N-terminal GST; dsDNA, one strand shown
# Chain of ETV6 (P41212 whole entry): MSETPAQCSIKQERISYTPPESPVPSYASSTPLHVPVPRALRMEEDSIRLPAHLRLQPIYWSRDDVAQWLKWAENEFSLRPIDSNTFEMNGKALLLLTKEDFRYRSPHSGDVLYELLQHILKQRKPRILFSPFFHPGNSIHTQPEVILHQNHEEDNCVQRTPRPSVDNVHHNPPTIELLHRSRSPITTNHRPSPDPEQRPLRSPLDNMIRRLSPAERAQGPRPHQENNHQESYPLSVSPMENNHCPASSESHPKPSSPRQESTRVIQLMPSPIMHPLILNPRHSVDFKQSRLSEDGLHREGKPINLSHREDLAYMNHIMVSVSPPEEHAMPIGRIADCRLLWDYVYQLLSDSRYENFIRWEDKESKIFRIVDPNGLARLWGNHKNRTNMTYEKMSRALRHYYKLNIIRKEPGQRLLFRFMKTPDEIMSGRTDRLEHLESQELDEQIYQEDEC
# Procedure, shortened: as §1
sequence,measurement,setting,value
CGACCC,binding signal,FEV,"1.17 fold enrichment (6-mer frequency, TF over GST control)"
same,binding signal,ETV5,"1.3 fold enrichment (6-mer frequency, TF over GST control)"
same,binding signal,HSF1,"1.03 fold enrichment (6-mer frequency, TF over GST control)"
same,binding signal,SPIC,"1.23 fold enrichment (6-mer frequency, TF over GST control)"
same,binding signal,ELF4,"1.31 fold enrichment (6-mer frequency, TF over GST control)"
same,binding signal,ELK4,"1.17 fold enrichment (6-mer frequency, TF over GST control)"
same,binding signal,ETV2,"1.39 fold enrichment (6-mer frequency, TF over GST control)"
same,binding signal,ELF3,"1.2 fold enrichment (6-mer frequency, TF over GST control)"
same,binding signal,ETV1,"1.23 fold enrichment (6-mer frequency, TF over GST control)"
same,binding signal,ERF,"1.36 fold enrichment (6-mer frequency, TF over GST control)"
same,binding signal,ETV3L,"1.28 fold enrichment (6-mer frequency, TF over GST control)"
same,binding signal,ETS2,"1.29 fold enrichment (6-mer frequency, TF over GST control)"
same,binding signal,SPDEF,"1.44 fold enrichment (6-mer frequency, TF over GST control)"
same,binding signal,ETV7,"1.28 fold enrichment (6-mer frequency, TF over GST control)"
same,binding signal,ELF5,"1.26 fold enrichment (6-mer frequency, TF over GST control)"
same,binding signal,ETV3,"1.4 fold enrichment (6-mer frequency, TF over GST control)"
same,binding signal,ETV6,"1.29 fold enrichment (6-mer frequency, TF over GST control)"
